Reference: PubChem BioAssay (EPA / NIEHS)
Several values for one entry are separate records, joined by “and”; a condition that tells them apart may be missing. Equal values may be shown once. A structure can be active in one record and inactive in another. Activity calls are given as the source filed them. How the source made its calls: active means hit-call score of the fitted dose curve at least 0.9, where 1 is the maximum; inactive means score below 0.9.

Experiments:
[1] = read-out: Interleukin-1 alpha (IL1a), IL1A (gene 3552); assay: BSK_LPS_IL1a: BioMAP Diversity Plus: LPS Assay for Interleukin-1 alpha (IL1a) Biomarker Activity (AID 2283080); details: primary human HUVEC with PBMC; actives raise or lower the signal
Outline: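 Human umbilical vein endothelial cells co-cultured with peripheral blood mononuclear cells were LPS-stimulated and exposed to test chemicals for 24 h. IL-1 alpha was quantified by ELISA, with bidirectional curve fitting against DMSO as the negative control and baseline.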

[2] = read-out: Monocyte Chemoattractant Protein-1 (MCP1), CCL2 (gene 6347); assay: BSK_LPS_MCP1: BioMAP Diversity Plus: LPS Assay for Monocyte Chemoattractant Protein-1 (MCP1) Biomarker Activity (AID 2283081); details: primary human HUVEC with PBMC; actives raise or lower the signal;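 on AC50: secreted MCP-1 protein quantified by ELISA in culture supernatant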
Outline: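 HUVEC plus PBMC co-culture (human primary cells, LPS system) exposed to test chemical for 24 h; MCP-1 measured by ELISA. Bidirectional curve fitting against DMSO baseline; parallel SRB total-protein staining flags overt cytotoxicity.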

[3] = BSK_LPS_PGE2: BioMAP Diversity Plus: LPS Assay for Prostaglandin E2 (PGE2) Biomarker Activity (AID 2283082); details: primary human HUVEC with PBMC; actives raise or lower the signal;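 on AC50: secreted prostaglandin E2 measured by ELISA in LPS-stimulated co-culture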
Outline: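 Endpoint derived from bidirectional curve fitting versus DMSO of ELISA-measured PGE2 in LPS-stimulated human primary vascular co-culture (HUVEC with PBMC) harvested at 24 h.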

[4] = read-out: Macrophage colony-stimulating factor (MCSF), CSF1 (gene 1435); assay: BSK_LPS_MCSF: BioMAP Diversity Plus: LPS Assay for Macrophage colony-stimulating factor (MCSF) Biomarker Activity (AID 2283083); details: primary human HUVEC with PBMC; actives raise or lower the signal
Outline: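 Human umbilical vein endothelial cells co-cultured with peripheral blood mononuclear cells were exposed to compound for 24 h. M-CSF levels were measured by ELISA, and bidirectional curve fitting used DMSO as the negative control and baseline.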

[5] = read-out: Tissue Factor, F3 (gene 2152); assay: BSK_LPS_TissueFactor: BioMAP Diversity Plus: LPS Assay for Tissue Factor Biomarker Activity (AID 2283084); details: primary human HUVEC with PBMC; actives raise or lower the signal
Outline: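 Human umbilical vein endothelial cells co-cultured with peripheral blood mononuclear cells were dosed and stimulated with LPS. Cell-surface CD142 was quantified by ELISA at 24 h. Activity was fitted bidirectionally against DMSO baseline.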

[6] = read-out: Tumor necrosis factor (Homo sapiens) (UniProt P01375); assay: BSK_LPS_TNFa: BioMAP Diversity Plus: LPS Assay for Tumour Necrosis Factor alpha (TNFa) Biomarker Activity (AID 2283085); details: primary human HUVEC with PBMC; actives raise or lower the signal
Outline: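 Primary human vascular co-culture of HUVEC and PBMC; TNFa ELISA 24 h after treatment, analysed as increase or decrease relative to DMSO control.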

[7] = read-out: Vascular cell adhesion molecule 1 (VCAM1), VCAM1 (gene 7412); assay: BSK_LPS_VCAM1: BioMAP Diversity Plus: LPS Assay for Vascular cell adhesion molecule 1 (VCAM1) Biomarker Activity (AID 2283086); details: primary human HUVEC with PBMC; actives raise or lower the signal
Outline: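 Primary human vascular co-culture (umbilical vein endothelium plus PBMC) stimulated with LPS received chemical; 24 h later VCAM-1 was read by ELISA. Overt cytotoxicity was assessed by sulforhodamine B staining of parallel cultures at the same time point.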

CD38, CD38 (gene 952) = assay: BSK_SAg_CD38: BioMAP Diversity Plus: SAg Assay for CD38 Biomarker Activity (AID 2283087); details: primary human HUVEC with PBMC; actives raise or lower the signal
Outline: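 Fluorescence ELISA of cell-surface CD38 served as the read-out, with either increase or decrease fitted against DMSO controls. Cells were a human umbilical vein endothelium plus PBMC co-culture under SEB/TSST-1 stimulation, measured 24 h after dosing.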

CD40, CD40 (gene 958) = assay: BSK_SAg_CD40: BioMAP Diversity Plus: SAg Assay for CD40 Biomarker Activity (AID 2283088); details: primary human HUVEC with PBMC; actives raise or lower the signal
Outline: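 Human umbilical vein endothelial cells co-cultured with PBMC; CD40 levels measured by ELISA with fluorescence read-out 24 h after chemical dosing. Gain or loss of signal fitted bidirectionally against DMSO baseline.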

[8] = read-out: Monocyte Chemoattractant Protein-1 (MCP1), CCL2 (gene 6347); assay: BSK_SAg_MCP1: BioMAP Diversity Plus: SAg Assay for Monocyte Chemoattractant Protein-1 (MCP1) Biomarker Activity (AID 2283090); details: primary human HUVEC with PBMC; actives raise or lower the signal
Outline: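 MCP-1 levels in the endothelial–PBMC SAg co-culture were quantified by ELISA at 24 h post-dosing; both increases and decreases versus DMSO scored. Cytotoxicity monitored by SRB total protein in parallel cultures.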

[9] = read-out: E-selectin (Homo sapiens) (UniProt P16581); assay: BSK_SAg_Eselectin: BioMAP Diversity Plus: SAg Assay for Eselectin Biomarker Activity (AID 2283091); details: primary human HUVEC with PBMC; actives raise or lower the signal
Outline: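 HUVEC co-cultured with PBMC, compound dosed then read at 24 h; E-selectin measured by ELISA. Activity fitted bidirectionally against DMSO as negative control and baseline.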

[10] = read-out: Monokine induced gamma interferon (MIG), CXCL9 (gene 4283); assay: BSK_SAg_MIG: BioMAP Diversity Plus: SAg Assay for Monokine induced gamma interferon (MIG) Biomarker Activity (AID 2283092); details: primary human HUVEC with PBMC; actives raise or lower the signal
Outline: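 Values reflect bidirectional fitting of ELISA-measured MIG against DMSO vehicle, taken 24 h after dosing of a co-culture of human umbilical vein endothelial cells and peripheral blood mononuclear cells.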

[11] = BSK_SAg_PBMCCytotoxicity: PBMC Cytotoxicity Assessment in the BioMAP Diversity Plus: SAg Assay (AID 2283093); details: primary human HUVEC with PBMC;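 further: PBMC viability measured as Alamar Blue reduction fluorescence at 546/580 nm; fitted both ways against DMSO so a hit may be loss or gain of signal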;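 on AC50: PBMC superantigen activated with SEB plus TSST-1 one hour after compound addition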
Outline: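 Compound added to 75,000 PBMC/well for 1 h; SEB and TSST-1 then added at 20 ng/mL final each; 90 h incubation; Alamar Blue 6 h; read 546/580 nm ex/em. Activity fitted bidirectionally relative to DMSO baseline.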

[12] = read-out: Interleukin-8 (IL8), CXCL8 (gene 3576); assay: BSK_SAg_IL8: BioMAP Diversity Plus: SAg Assay for Interleukin-8 (IL8) Biomarker Activity (AID 2283094); details: primary human HUVEC with PBMC; actives raise or lower the signal
Outline: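 In this co-culture of human umbilical vein endothelium with peripheral blood mononuclear cells, IL-8 is assayed by ELISA at 24 h. DMSO serves as baseline for bidirectional curve fitting.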

[13] = BSK_SAg_Proliferation: Cell Proliferation Assessment in the BioMAP Diversity Plus: SAg Assay (AID 2283095); details: primary human HUVEC with PBMC;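 further: relative cell number as total protein by SRB absorbance in sub-confluent culture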
Outline: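 Readout is SRB-stained protein (560 nm) in a primary human HUVEC and PBMC co-culture; sub-confluent cultures are read at 96 h. Activity is fitted bidirectionally using DMSO as baseline.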

[14] = BSK_SAg_SRB: Viability Assessment in the BioMAP Diversity Plus: SAg Assay (AID 2283096); details: primary human HUVEC with PBMC;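 further: cells read one day after compound addition; hits may be either gain or loss of signal compared with DMSO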
Outline: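 Total protein by sulforhodamine B staining, 24 h after dosing, in HUVEC–PBMC co-culture; DMSO-referenced bidirectional fitting.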

CD69, CD69 (gene 969) = assay: BSK_SAg_CD69: BioMAP Diversity Plus: SAg Assay for CD69 Biomarker Activity (AID 2283089); details: primary human HUVEC with PBMC; actives raise or lower the signal
Outline: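 Values derive from bidirectional fitting relative to DMSO vehicle. Cells: umbilical vein endothelium plus peripheral blood mononuclear cells, treated 24 h before fluorescent ELISA for CD69.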

Measured: AC50

Chain of E-selectin (Homo sapiens) (P16581 whole entry, looked up): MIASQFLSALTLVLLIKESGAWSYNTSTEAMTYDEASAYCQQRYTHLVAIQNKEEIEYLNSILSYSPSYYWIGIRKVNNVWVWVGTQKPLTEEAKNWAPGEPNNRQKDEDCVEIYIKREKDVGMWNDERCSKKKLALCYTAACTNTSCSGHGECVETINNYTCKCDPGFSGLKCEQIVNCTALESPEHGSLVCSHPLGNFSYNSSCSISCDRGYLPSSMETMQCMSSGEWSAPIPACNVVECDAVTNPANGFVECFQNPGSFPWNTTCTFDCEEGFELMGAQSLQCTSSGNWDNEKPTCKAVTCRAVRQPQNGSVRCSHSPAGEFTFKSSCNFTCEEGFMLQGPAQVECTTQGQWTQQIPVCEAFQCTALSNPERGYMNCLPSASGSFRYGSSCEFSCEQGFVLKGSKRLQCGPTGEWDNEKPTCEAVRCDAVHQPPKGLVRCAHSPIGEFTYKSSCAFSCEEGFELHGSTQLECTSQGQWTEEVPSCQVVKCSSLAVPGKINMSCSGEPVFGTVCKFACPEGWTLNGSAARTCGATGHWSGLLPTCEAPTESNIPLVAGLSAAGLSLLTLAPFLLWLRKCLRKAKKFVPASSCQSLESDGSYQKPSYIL
Chain of Tumor necrosis factor (Homo sapiens) (P01375 whole entry, looked up): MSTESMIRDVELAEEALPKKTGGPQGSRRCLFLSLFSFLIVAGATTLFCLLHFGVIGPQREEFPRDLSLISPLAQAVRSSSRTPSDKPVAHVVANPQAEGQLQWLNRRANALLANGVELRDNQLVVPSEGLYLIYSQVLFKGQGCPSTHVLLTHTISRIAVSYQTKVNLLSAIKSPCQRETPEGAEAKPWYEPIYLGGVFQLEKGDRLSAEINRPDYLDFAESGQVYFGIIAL

CCCCCCC=O
inactive: [1] | [2] | [3] | [4] | [5] | [6] | [7] | CD38, CD38 (gene 952) | CD40, CD40 (gene 958) | [8] | [9] | [10] | [11] | [12] | [13] | [14]

COc1ccc(C(=O)/C(Br)=C\C(=O)O)cc1
active: [1] 20 µM and 17 µM | [2] 31.3 µM and 27.4 µM | [3] 7.75 µM and 6.87 µM | [4] 12.8 µM and 20 µM | [5] 20 µM and 14.1 µM | [6] 14.3 µM and 28.4 µM | [7] 20 µM | CD38, CD38 (gene 952) 22.3 µM and 20 µM | CD40, CD40 (gene 958) 20 µM and 23.6 µM | [8] 20 µM | [9] 7.92 µM and 7.11 µM | [10] 35.2 µM and 34.5 µM | [11] 12 µM and 7.54 µM | [12] 3.97 µM | [13] 6.87 µM and 2.13 µM | [14] 25.9 µM and 31.6 µM
inactive: [12]

C=CC(=O)NC(C)(C)C
inactive: [1] | [2] | [3] | [4] | [5] | [6] | [7] | CD38, CD38 (gene 952) | CD40, CD40 (gene 958) | CD69, CD69 (gene 969) | [8] | [9] | [10] | [11] | [12] | [13] | [14]

CC(C)C(=O)OCCc1ccccc1
inactive: [1] | [2] | [3] | [4] | [5] | [6] | [7] | CD38, CD38 (gene 952) | CD69, CD69 (gene 969) | [8] | [9] | [10] | [11] | [12] | [13] | [14]

CCCCCCCCCCCC(=O)N(C)CC(=O)O
active: [3] 5.24 µM | [4] 5.86 µM
inactive: [1] | [2] | [3] | [4] | [5] | [6] | [7] | CD38, CD38 (gene 952) | CD69, CD69 (gene 969) | [8] | [9] | [10] | [11] | [12] | [13] | [14]

CCCC(C)C(=O)OCC (stereo unspecified)
inactive: [1] | [2] | [3] | [4] | [5] | [6] | [7] | CD38, CD38 (gene 952) | CD40, CD40 (gene 958) | [8] | [9] | [10] | [11] | [12] | [13] | [14]

Oc1ccccc1Cc1ccccc1O
active: [3] 2.47 µM and 1.8 µM
inactive: [1] | [2] | [4] | [5] | [6] | [7] | CD38, CD38 (gene 952) | CD69, CD69 (gene 969) | [8] | [9] | [10] | [11] | [12] | [13] | [14]
